Source: PubChem BioAssay AID504546 (Broad Institute, 2011)
Inconclusive results are not listed. The source made the active and inactive calls.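 The calls were made as follows: active = every repeat run fits a falling-signal curve with half-maximal potency within ten times top tested dose; inconclusive = runs disagree, or flat moderate drop, or poor fit; inactive = every run inactive, including signal moving upward.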

Experiment: ADP-Glo luciferase signal interference – biochemical, luminescence, cherry-picked samples, set 2, artefact control for CDK5 inhibitor project, dose response (AID 504546)
Conditions: ADP-Glo detection reagent counter screen, 5 uM ADP; series mostly up to 30 µM

SMILES | outcome
CC(C)(C)c1ccc(C(=O)O/N=C(\N)c2ccccn2)cc1 | inactive
CC(C)C[C@H](CO)Nc1nc(N(C)c2cccc(Cl)c2)c2ncn(C(C)C)c2n1 | inactive
CCNc1nc(Nc2ccc(C)c(Cl)c2)c2cnn(C)c2n1 | inactive
O=c1c(O)cccc2cc(O)c(O)c(O)c12 | inactive
Oc1ccc(/C=N/Nc2ccc(C(F)(F)F)cn2)cc1 | inactive
COc1ccc(Nc2nc(N)c(C(=O)c3ccc(F)cc3)s2)cc1 | inactive
CCC(C)(C)C1CCc2[nH]nc(C(=O)NCCN3CCOCC3)c2C1 (stereo unspecified) | inactive
Cc1ncc(CO)c(/C=N/Nc2ccc(C(F)(F)F)cn2)c1O | inactive
O=C(NNC(=O)c1cccs1)c1ccccc1 | inactive
CCOc1cc(C(=O)N2CCN(c3ccccn3)CC2)cc(OCC)c1OCC | inactive
COc1cccc(OC)c1C(=O)N1CCN(c2ccccn2)CC1 | inactive
Nc1nc(Nc2cccc(F)c2)nc(NCCO)c1[N+](=O)[O-] | inactive
Nc1ncnc2c1ncn2C1OC(CO)C(O)C1O (stereo unspecified) | inactive
CCc1ncc(/C=C2\C(=O)Nc3ccccc32)[nH]1 | inactive
Oc1ccc(-c2nc(-c3ccc(O)c(O)c3)cs2)cc1 | inactive
O=C(O)c1ccc(/C=N/Nc2ncc(C(F)(F)F)cc2Cl)cc1 | inactive
Cc1ccc2nc(Cl)c(C#N)cc2c1 | inactive
Nc1ccc(-c2cnc(N)c(C(=O)c3cccnc3)n2)cn1 | inactive

SMILES | outcome
NC(=S)N/N=C/c1c(O)c(Br)cc2oc3c(c12)CCCC3 | inactive
O=C(NNC(=O)c1ccccn1)c1ccc(OC(F)F)cc1 | inactive
COc1cc(/C=N/Nc2ccc(C(F)(F)F)cn2)ccc1O | inactive
C=CC(=O)Nc1ccc(Nc2nc(NC3CCC(N(C)C)CC3)nc3c2ncn3C(C)C)cc1 (stereo unspecified) | inactive
O=[N+]([O-])c1ccc2c(c1)/C(=N\O)c1ccccc1-2 | inactive
Clc1ccc(N/N=C/c2ccncc2)cc1Cl | inactive
O=C(O)CCC(=O)NCCn1c(-c2ccccc2)csc1=Nc1ccccc1 | inactive
CC(C)n1cnc2c(N(C)c3cccc(Cl)c3)nc(N(CCO)CCO)nc21 | inactive
COc1ccc(Nc2nc(N)c(C(=O)c3ccc(OC)cc3)s2)cc1 | inactive
CCc1c(Nc2ccccc2Cl)nc(N)[nH]c1=O | inactive
Cc1ccc(Nc2nc(NCCO)nc3c2cnn3C)cc1Cl | inactive
O=C1Nc2cc(C(=O)N3CCC(N4CCCCC4)CC3)ccc2S/C1=C\c1ccccc1 | inactive
NC(=O)c1cc([N+](=O)[O-])c(Cl)cc1NCc1cccnc1 | inactive
CCCn1c(NC(=O)c2cccc(S(=O)(=O)N3CCCC3)c2)nc2ccccc21 | inactive
NC(=O)N/N=C/c1c(O)ccc2oc3c(c12)CCCC3 | inactive
CCNc1nc(N)nc(-c2cc(Cl)ccc2O)n1 | inactive
COc1ccc(C(=O)N2CCN(c3ccccn3)CC2)cc1 | inactive
Cc1cc(C)c2nc(C(F)(F)F)c(C#N)c(N)c2c1 | inactive
